Experimental data published in PubChem BioAssay (NCATS).
Results filed as inconclusive are left out. Entries that show only a call come without a potency. Calls of active or inactive are those of the source. Unless noted, calls follow the shape of the dose curve; as a rule, active = well fitted curve in the direction sought with a large enough effect; inconclusive = small, poorly fitted or top-dose-only effect, or another doubt; inactive = no such curve, though single readings can be large; an effect the other way counts as inactive or inconclusive.

Columns and labels:
[1] = target: Tyrosyl-DNA phosphodiesterase 1 (Homo sapiens) (UniProt Q9NUW8); assay: Confirmation Assay for Inhibitors of Tyrosyl-DNA Phosphodiesterase (TDP1) (AID 489007); conditions: recombinant human TDP1 enzymatic activity, dose-response; also: potency is read from the fitted curve at half-maximal effect; nearly all actives have a fitted effect of over 40% in size
How it was run: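 Compounds are preincubated 15 min at room temperature with 1 nM recombinant human Tdp1. The reaction starts on adding 15 nM FITC-phosphotyrosine DNA substrate, runs 5 min, and is detected by AlphaScreen beads after 10 min.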

[2] = target: Guanine nucleotide-binding protein G(i) subunit alpha-1 (Homo sapiens) (UniProt P63096); assay: qHTS Assay for Inhibitors of RGS12 GoLoco Motif Activity (Green Fluorophore) (AID 879); conditions: Galphai1/FITC-RGS12 GoLoco peptide, fluorescence polarization; series mostly up to 57.1 µM;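 also: negative values mean loss of peptide binding seen as reduced polarization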
How it was run: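 A drop in FITC polarization marked displacement of the FITC-tagged RGS12 GoLoco peptide (10 nM) from Gαi1 (50 nM). Compounds were incubated 10 min at room temperature in Tris pH 7.5 buffer containing 150 mM NaCl, 0.1 mM GDP and 0.05% NP40; unlabeled peptide titration served as control.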

[3] = qHTS Assay for Identification of Small Molecule Agonists for Thrombopoietin (TPO) Signaling Pathway (AID 917); conditions: TPO signaling pathway reporter cells, agonist qHTS, stimulated with TPO at its EC50; series mostly up to 38.5 µM
How it was run: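 Stimulation at the TPO EC50 (26 pM final) was used to detect activators. Ba/F3 mouse cells bearing human TPO receptor and a luciferase reporter under the Glycoprotein IIb promoter were exposed to compounds for 24 hrs at 37 C.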

[4] = target: Muscarinic acetylcholine receptor M1 (Rattus norvegicus) (UniProt P08482); assay: qHTS Assay for Antagonists of Acetylcholine Muscarinic M1 Receptor: Measurement of IP-One Response (AID 944); conditions: CHO-M1 cells, IP-One HTRF, antagonist mode; series mostly up to 46.1 µM; also: nearly all actives have a fitted effect of over 75% in size
How it was run: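 Antagonist mode with rat M1 receptor transfected into CHO cells. Compound is added first for 10 min, carbachol at its EC80 follows for 30 min, and lysis reagents then allow TR-FRET detection of accumulated IP1.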

[5] = target: Pyruvate kinase (Leishmania mexicana) (UniProt Q27686); assay: qHTS Validation Assay for Inhibitors of Leishmania Mexicana Pyruvate Kinase (AID 945); conditions: purified L. mexicana pyruvate kinase, enzyme activity, E451W mutant enzyme; series mostly up to 57.5 µM
How it was run: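 Pyruvate kinase activity of E451W LmPYK (0.2 nM) was followed as ATP output after 1 h at room temperature with 0.5 mM PEP and 0.1 mM ADP, detected by PKLight luminescence.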

[6] = target: Pyruvate kinase PKM (Homo sapiens) (UniProt P14618); assay: qHTS Assay for Activators of Human Muscle Pyruvate Kinase (AID 954; active = well fitted curve in the direction sought with a large enough effect, not every such curve was filed as active); conditions: purified human muscle pyruvate kinase, luciferase-coupled luminescence, 1 h; series mostly up to 57.5 µM
How it was run: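 Screening used highly purified human pyruvate kinase M2 under submaximal activity, with PEP at its Km and ADP below Km. After an hour at room temperature, ATP was read by luciferase luminescence.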

[7] = target: alpha-glucosidase (Oryza sativa, rice) (UniProt Q653V4); assay: Counterscreen for Glucocerebrosidase Inhibitors: qHTS Assay for Rice alpha-Glucosidase at pH 5.0 (AID 997); conditions: rice alpha-glucosidase enzyme activity; series mostly up to 76.9 µM
How it was run: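 Endpoint fluorogenic assay at pH 5.0: compounds (0.7 nM to 77 uM) titrated against 4 nM rice enzyme and 400 uM 4-MU-alpha-glucoside for 20 min at room temperature; NaOH/glycine stop, read ex 365/em 440 nm, Hill-fitted AC50.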

[8] = target: DNA dC->dU-editing enzyme APOBEC-3G (Homo sapiens) (UniProt Q9HC16); assay: qHTS for inhibitors of Vif-A3G interactions: Validation (AID 588379); conditions: Vif-A3G protein interaction assay; series mostly up to 46.1 µM
How it was run: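 Yellow fluorescence (Ex 488, Em 500-530) of Vif-coexpressing HeLa A3G-eYFP cells, scanned by Acumen cytometer, reports blocked A3G degradation. Cells plated at 700/well overnight at 37 deg C before compound addition, then a further overnight compound incubation at 37 deg C.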

Sequence of Pyruvate kinase (Leishmania mexicana) (Q27686 2-499 E452W): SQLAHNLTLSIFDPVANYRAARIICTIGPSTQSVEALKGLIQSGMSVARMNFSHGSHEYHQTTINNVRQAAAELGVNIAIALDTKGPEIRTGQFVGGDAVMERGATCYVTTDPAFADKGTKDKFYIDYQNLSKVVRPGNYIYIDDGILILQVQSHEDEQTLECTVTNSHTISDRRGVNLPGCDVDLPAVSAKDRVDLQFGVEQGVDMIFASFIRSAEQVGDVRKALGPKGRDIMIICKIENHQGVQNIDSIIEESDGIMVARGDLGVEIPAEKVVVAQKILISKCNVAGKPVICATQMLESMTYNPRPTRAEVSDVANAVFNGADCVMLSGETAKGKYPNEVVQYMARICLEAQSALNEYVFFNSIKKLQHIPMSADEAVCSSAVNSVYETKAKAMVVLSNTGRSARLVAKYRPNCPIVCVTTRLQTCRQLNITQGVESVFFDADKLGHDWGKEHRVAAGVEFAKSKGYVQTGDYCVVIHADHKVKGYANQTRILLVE
Sequence of Tyrosyl-DNA phosphodiesterase 1 (Homo sapiens) (Q9NUW8 whole entry, looked up): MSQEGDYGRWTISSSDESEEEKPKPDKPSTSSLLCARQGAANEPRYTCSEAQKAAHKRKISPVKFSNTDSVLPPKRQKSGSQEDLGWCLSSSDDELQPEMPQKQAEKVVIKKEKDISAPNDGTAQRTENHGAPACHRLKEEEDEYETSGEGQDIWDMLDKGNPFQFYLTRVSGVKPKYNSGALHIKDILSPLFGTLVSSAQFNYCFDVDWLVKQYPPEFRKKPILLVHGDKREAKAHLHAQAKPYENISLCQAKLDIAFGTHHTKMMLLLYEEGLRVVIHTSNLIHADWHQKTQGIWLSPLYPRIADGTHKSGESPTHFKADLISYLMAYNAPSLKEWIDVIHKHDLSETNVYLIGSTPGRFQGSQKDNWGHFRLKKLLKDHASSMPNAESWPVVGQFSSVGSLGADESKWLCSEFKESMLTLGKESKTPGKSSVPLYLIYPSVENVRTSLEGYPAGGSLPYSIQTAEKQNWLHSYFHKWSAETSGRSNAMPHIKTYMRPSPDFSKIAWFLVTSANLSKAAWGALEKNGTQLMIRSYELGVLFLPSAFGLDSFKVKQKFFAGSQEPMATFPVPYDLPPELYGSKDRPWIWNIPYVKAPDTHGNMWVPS
Sequence of Muscarinic acetylcholine receptor M1 (Rattus norvegicus) (P08482 whole entry, looked up): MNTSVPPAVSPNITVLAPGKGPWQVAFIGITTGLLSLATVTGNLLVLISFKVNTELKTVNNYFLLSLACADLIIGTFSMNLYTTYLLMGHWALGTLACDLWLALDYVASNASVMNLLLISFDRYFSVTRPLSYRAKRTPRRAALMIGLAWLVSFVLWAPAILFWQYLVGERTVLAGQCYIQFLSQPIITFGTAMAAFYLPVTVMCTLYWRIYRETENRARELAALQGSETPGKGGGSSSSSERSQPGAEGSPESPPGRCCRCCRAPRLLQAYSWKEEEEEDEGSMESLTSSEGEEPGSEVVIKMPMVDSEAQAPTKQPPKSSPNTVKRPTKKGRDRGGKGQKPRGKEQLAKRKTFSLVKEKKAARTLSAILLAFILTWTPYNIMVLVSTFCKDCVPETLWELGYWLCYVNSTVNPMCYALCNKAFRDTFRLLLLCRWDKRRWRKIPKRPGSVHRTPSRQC
Sequence of Guanine nucleotide-binding protein G(i) subunit alpha-1 (Homo sapiens) (P63096 whole entry, looked up): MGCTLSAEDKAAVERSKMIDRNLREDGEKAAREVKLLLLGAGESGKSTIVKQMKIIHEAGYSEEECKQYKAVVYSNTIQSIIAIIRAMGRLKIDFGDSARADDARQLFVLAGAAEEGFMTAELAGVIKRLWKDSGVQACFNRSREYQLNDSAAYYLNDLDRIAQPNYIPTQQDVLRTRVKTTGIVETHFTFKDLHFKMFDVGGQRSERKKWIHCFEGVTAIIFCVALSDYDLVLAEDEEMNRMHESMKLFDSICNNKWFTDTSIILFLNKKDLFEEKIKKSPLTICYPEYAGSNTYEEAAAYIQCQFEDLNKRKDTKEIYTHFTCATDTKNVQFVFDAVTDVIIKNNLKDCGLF
Sequence of DNA dC->dU-editing enzyme APOBEC-3G (Homo sapiens) (Q9HC16 whole entry, looked up): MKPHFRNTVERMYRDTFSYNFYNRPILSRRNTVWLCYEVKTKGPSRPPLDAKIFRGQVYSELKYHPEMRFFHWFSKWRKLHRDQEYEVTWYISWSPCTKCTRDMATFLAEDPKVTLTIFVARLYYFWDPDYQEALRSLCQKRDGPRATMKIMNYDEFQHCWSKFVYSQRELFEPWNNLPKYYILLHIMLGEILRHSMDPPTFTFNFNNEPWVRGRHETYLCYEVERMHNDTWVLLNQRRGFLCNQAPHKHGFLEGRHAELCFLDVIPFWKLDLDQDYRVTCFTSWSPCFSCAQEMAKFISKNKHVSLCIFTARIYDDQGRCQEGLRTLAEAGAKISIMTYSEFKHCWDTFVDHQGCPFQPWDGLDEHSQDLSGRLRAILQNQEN
Sequence of Pyruvate kinase PKM (Homo sapiens) (P14618 whole entry, looked up): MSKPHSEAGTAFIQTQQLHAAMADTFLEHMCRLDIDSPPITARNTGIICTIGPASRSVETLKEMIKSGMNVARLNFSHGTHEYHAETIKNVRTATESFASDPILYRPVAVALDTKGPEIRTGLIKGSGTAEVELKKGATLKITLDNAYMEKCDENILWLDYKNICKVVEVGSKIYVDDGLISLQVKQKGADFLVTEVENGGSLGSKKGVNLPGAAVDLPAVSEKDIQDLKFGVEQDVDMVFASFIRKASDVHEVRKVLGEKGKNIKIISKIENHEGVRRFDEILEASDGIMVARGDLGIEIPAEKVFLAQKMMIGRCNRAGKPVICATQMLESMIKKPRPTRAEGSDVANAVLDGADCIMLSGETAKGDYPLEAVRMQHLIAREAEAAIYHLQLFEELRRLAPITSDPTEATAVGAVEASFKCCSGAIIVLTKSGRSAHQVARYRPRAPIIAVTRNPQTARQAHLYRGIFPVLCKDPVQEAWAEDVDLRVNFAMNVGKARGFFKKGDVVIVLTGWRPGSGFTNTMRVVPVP

CN(C)C(=O)c1ccc(-c2cncnc2NCc2cccs2)cc1
Potency [1]: 1780 nM (active)

Cn1cc(C(F)(F)F)nc1-c1ccc(OC[C@@H](O)CNCCOc2ccc(O)c(C(N)=O)c2)cc1
Potency [2]: inactive
outcome [3]: inactive
Potency [4]: inactive
outcome [5]: inactive
outcome [6]: inactive
outcome [7]: inactive
outcome [8]: inactive
